Inconclusive results are not listed. Active and inactive are the calls of the source. Unless noted, calls come from the whole dose curve; as a rule, active = well fitted curve in the direction sought with a large enough effect in the repeat runs; inconclusive = weak or mixed curves; inactive = no such curve, though single readings can be large; an effect the other way counts as inactive or inconclusive. Positions of bridges follow the written chain, without caps; N, C: chain ends. Non-standard residues stand in square brackets, D forms with d. Residues, ends and D or L forms follow the SMILES beside them. hArg = N=C(N)NCCCC[C@H](N)C(=O)O; Mpa = O=C(O)CCS
Experiments:
[1] = qHTS assay to identify small molecule antagonists of the estrogen receptor beta (ER-beta) signaling pathway - cell viability counter screen (AID 1259382);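 note: HEK293T cells carrying ER-beta-UAS-bla reporter stimulated with estradiol; series mostly up to about 92 µM; nearly all actives have a fitted effect of over 55% in size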
Method in brief: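 ER-beta-UAS-bla HEK293T cells (2,000/well, 2% charcoal-stripped FBS) were pre-incubated 6 hr at 37C, then given compound plus 1nM final 17-beta-estradiol for 16 hr. Viability was read in the same wells by CellTiter-Glo luminescence after 30 min at room temperature.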

[2] = qHTS assay to identify small molecule agonists or antagonists of the thyroid stimulating hormone receptor (TSHR) signaling pathway - wild type cell line counter screen (AID 1259384; calls by dose curve)
Method in brief: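 Wild-type HEK293 cells were plated 18 h at 37 C/5% CO2, pin-dosed with compound plus Ro20-1724 medium, held 30 min at room temperature, then given cAMP-d2 and anti-cAMP-cryptate; fluorescence was read after 1 h. Fifteen concentrations, triplicate.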

[3] = molecular target: Thyrotropin receptor (Homo sapiens) (UniProt P16473); assay: qHTS assay to identify small molecule antagonists of the thyroid stimulating hormone receptor (TSHR) signaling pathway (AID 1259385; calls by dose curve; note: nearly all actives have a fitted effect of over 20% in size)
Method in brief: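 TSHR-HEK293 cells were plated and held 18 h at 37C/5% CO2, then given compound plus Ro20-1724 and stimulated with TSH at 1.5 ng/mL final. After 30 min at room temperature, cAMP was detected with cAMP-d2/anti-cAMP-cryptate (1 h) by fluorescence.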

[4] = qHTS assay to identify small molecule agonists of the estrogen receptor alpha (ER-alpha) signaling pathway in the presence of an antagonist - cell viability counter screen (AID 1259386);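 note: series mostly up to about 92 µM; cells exposed to compounds for 22 h at 37 °C before the viability read; nearly all actives have a fitted effect of over 30% in size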
Method in brief: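 VM7Luc4E2 cells (endogenous full-length ER-alpha, 4×ERE-luciferase) were held 5 days in phenol red-free medium with 10% charcoal-stripped FBS, plated, then given 10.0nM ICI-182,780 and compounds at 15 concentrations for 22hr at 37C; viability read by CellTiter-Fluor fluorescence.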

[5] = molecular target: Progesterone receptor (Homo sapiens) (UniProt P06401); assay: qHTS assay to identify small molecule agonists of the progesterone receptor (PR) signaling pathway (AID 1346784; calls by dose curve; note: nearly all actives have a fitted effect of over 30% in size)
Method in brief: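 Fluorescence from LiveBLAzer B/G FRET substrate cleavage (2 hr, RT) reported PR activation in PR-UAS-bla HEK 293T cells treated 16 hr at 37C/5% CO2 with compounds; medium contained 2% charcoal-stripped FBS.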

[6] = molecular target: Progesterone receptor (Homo sapiens) (UniProt P06401); assay: qHTS assay to identify small molecule antagonists of the progesterone receptor (PR) signaling pathway (AID 1346795; active = well fitted inhibition curve with a large enough effect in the signal ratio in the repeat runs, not every such curve was filed as active; the % refers to the signal ratio)
Method in brief: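 Fluorescence intensity measured 2 hr after adding beta-lactamase FRET substrate to PR-UAS-bla HEK293T cells that had been co-treated 16 hr with compound and 1 nM R5020 (final concentration) in 2% charcoal-stripped FBS.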

[7] = qHTS assay to identify small molecule antagonists of the progesterone receptor (PR) signaling pathway - cell viability counter screen (AID 1346798); note: series mostly up to about 92 µM; nearly all actives have a fitted effect of over 50% in size
Method in brief: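 CellTiter-Glo luminescence; PR-UAS-bla HEK293T, 3,000 cells/well; compound + R5020, 16 hr, 37C/5% CO2; 30 min RT before read.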

[8] = qHTS assay to identify small molecule agonists of the progesterone receptor (PR) signaling pathway - cell viability counter screen (AID 1346799; calls by dose curve; note: nearly all actives have a fitted effect of over 45% in size)
Method in brief: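 In parallel with the beta-lactamase readout, cytotoxicity toward PR-UAS-bla HEK293T cells was measured by CellTiter-Glo luminescence following 16 hr compound incubation in 2% charcoal-stripped FBS medium.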

[9] = qHTS assay to identify small molecule antagonists of the TGF-beta/Smad signaling pathway - cell viability counter screen (AID 1346824); note: nearly all actives have a fitted effect of over 50% in size
Method in brief: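 SBE-bla HEK 293T cells were plated overnight at 37 C, then given compounds in DMSO plus TGF-beta1 (added as 0.25 ng/mL solution) for 5 hr. After the bla read, CellTiter-Glo was added to the same wells and luminescence read after 30 min at room temperature.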

[10] = qHTS assay to identify small molecule agonists of the TGF-beta/Smad signaling pathway - cell viability counter screen (AID 1346829); note: top concentration of the series differs between compounds; nearly all actives have a fitted effect of over 45% in size
Method in brief: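 CellTiter-Glo luminescence readout; SBE-bla HEK 293T cells, overnight plating, compound 5 hr at 37 C/5% CO2, then bla substrate 2 hr RT, then CellTiter-Glo 30 min RT.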

[11] = qHTS assay to identify small molecule agonists of the TGF-beta/Smad signaling pathway (AID 1346859; active = well fitted activation curve with a large enough effect in the signal ratio in the repeat runs, not every such curve was filed as active; the % refers to the signal ratio; note: series mostly up to about 77 µM)
Method in brief: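 After overnight seeding, SBE-bla HEK 293T cells are dosed with compounds in DMSO and kept 5 hr at 37 C, 5% CO2. LiveBLAzer-type FRET substrate is then applied for 2 hr at room temperature.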

[12] = molecular target: Thyrotropin-releasing hormone receptor (Homo sapiens) (UniProt P34981); assay: qHTS assay to identify small molecule antagonists of the thyrotropin-releasing hormone receptor (TRHR) signaling pathway (AID 1346877; active = well fitted inhibition curve with a large enough effect in the repeat runs, not every such curve was filed as active; note: series mostly up to about 51 µM)
Method in brief: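 TRHR-expressing HEK293 cells were seeded, cultured 18 h at 37 °C, then loaded with calcium dye for 2 h. Compounds were pre-incubated 5 min at room temperature before 1 nM TRH (final) was added, and kinetic fluorescence was recorded for 3 min.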

[13] = molecular target: Thyrotropin-releasing hormone receptor (Homo sapiens) (UniProt P34981); assay: qHTS assay to identify small molecule agonists of the thyrotropin-releasing hormone receptor (TRHR) signaling pathway (AID 1346891; calls by dose curve; note: series mostly up to about 58 µM)
Method in brief: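 Compounds were tested as agonists at 15 concentrations, in triplicate, on TRHR-Hek293 cells; calcium-sensitive dye fluorescence was recorded for 3 min following addition.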

[14] = Human pregnane X receptor (PXR) small molecule agonists, qHTS cell viability counter screen (AID 1346977); note: nearly all actives have a fitted effect of over 50% in size
Method in brief: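 Viability counter screen: CellTiter-Fluor signal in PXR-Luc HepG2 cells, 24hr compound exposure, 37C, 5% CO2.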

[15] = Caspase-3/7 induction in HepG2 cells by small molecules, qHTS assay (AID 1346978); note: nearly all actives have a fitted effect of over 15% in size
Method in brief: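 Wild-type HepG2 cells (2,000/well) were settled 5 h at 37 C, 5% CO2, then exposed to compounds in DMSO for 17 h. Caspase-3/7 activity was read by luminescence 30 min after adding Caspase-Glo 3/7 reagent at room temperature.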

[16] = Caspase-3/7 induction in CHO-K1 cells by small molecules, qHTS cell viability counter screen (AID 1346979); note: nearly all actives have a fitted effect of over 35% in size; note: potency is the fitted concentration of half-maximal effect
Method in brief: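 Viability readout by fluorescence (CellTiter-Fluor) on wild-type CHO-K1 cells exposed for 16hr at 37C and 5% CO2 to compounds delivered in DMSO; reagent incubated 1hr before reading.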

[17] = Caspase-3/7 induction in CHO-K1 cells by small molecules, qHTS assay (AID 1346980); note: nearly all actives have a fitted effect of over 15% in size
Method in brief: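 Wild-type cells were seeded at 1,500 per well and settled 5 hr at 37 C, 5% CO2, then exposed to DMSO-dissolved compounds for 17 hr. Caspase-Glo 3/7 reagent was added, and luminescence was read after 30min at room temperature.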

[18] = Caspase-3/7 induction in HepG2 cells by small molecules, qHTS cell viability counter screen (AID 1346981); note: series mostly up to about 92 µM; nearly all actives have a fitted effect of over 30% in size
Method in brief: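 Wild-type HepG2 cells (2,000/well) were allowed to settle for 5 hr at 37 C, 5% CO2, then dosed with compounds in DMSO by pin transfer. After 16 hr at 37 C, CellTiter-Fluor was added and fluorescence read 1 hr later.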

[19] = molecular target: Nuclear receptor subfamily 1 group I member 2 (Homo sapiens) (UniProt O75469); assay: Human pregnane X receptor (PXR) small molecule agonists, qHTS assay (AID 1346982); note: nearly all actives have a fitted effect of over 35% in size; note: potency is the fitted concentration of half-maximal effect
Method in brief: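 PXR-Luc HepG2 cells (CYP3A4 promoter-driven luciferase) were seeded in medium with 5% charcoal-stripped FBS, left 5 hr at 37 C, then exposed to compounds in DMSO for 24 hr. Luminescence was read after ONE-Glo addition.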

Measured: Potency

Chain of Thyrotropin-releasing hormone receptor (Homo sapiens) (P34981 whole entry, looked up): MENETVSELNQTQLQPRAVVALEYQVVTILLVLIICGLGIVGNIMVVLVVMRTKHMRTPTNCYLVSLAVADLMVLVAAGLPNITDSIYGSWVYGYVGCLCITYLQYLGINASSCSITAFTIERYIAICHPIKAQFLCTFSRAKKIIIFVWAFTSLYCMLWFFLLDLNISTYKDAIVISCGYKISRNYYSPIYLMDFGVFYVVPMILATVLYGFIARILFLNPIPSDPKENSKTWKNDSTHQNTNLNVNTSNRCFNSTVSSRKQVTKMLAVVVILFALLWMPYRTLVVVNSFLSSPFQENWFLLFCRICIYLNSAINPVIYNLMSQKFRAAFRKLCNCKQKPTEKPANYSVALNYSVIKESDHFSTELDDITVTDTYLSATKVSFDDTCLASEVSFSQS
Chain of Thyrotropin receptor (Homo sapiens) (P16473 whole entry, looked up): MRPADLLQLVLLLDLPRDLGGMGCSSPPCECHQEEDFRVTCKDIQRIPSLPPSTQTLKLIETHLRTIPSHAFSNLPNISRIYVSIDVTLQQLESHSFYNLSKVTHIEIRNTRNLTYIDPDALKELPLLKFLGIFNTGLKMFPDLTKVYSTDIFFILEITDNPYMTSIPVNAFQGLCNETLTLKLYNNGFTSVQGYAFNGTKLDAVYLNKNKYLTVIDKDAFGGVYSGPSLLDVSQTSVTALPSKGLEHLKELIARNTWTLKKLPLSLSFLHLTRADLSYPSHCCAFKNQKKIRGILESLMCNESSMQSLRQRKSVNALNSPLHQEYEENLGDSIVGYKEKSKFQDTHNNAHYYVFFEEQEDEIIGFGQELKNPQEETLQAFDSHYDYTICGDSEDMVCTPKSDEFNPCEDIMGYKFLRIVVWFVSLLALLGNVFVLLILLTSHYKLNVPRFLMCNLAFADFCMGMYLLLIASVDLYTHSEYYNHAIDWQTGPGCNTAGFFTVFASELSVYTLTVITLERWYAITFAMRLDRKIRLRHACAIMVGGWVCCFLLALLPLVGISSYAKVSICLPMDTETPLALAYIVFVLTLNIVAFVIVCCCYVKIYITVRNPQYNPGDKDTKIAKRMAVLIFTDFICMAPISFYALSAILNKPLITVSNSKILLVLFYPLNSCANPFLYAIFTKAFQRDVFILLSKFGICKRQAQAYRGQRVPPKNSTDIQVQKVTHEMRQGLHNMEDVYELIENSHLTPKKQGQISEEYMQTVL
Chain of Progesterone receptor (Homo sapiens) (P06401 whole entry, looked up): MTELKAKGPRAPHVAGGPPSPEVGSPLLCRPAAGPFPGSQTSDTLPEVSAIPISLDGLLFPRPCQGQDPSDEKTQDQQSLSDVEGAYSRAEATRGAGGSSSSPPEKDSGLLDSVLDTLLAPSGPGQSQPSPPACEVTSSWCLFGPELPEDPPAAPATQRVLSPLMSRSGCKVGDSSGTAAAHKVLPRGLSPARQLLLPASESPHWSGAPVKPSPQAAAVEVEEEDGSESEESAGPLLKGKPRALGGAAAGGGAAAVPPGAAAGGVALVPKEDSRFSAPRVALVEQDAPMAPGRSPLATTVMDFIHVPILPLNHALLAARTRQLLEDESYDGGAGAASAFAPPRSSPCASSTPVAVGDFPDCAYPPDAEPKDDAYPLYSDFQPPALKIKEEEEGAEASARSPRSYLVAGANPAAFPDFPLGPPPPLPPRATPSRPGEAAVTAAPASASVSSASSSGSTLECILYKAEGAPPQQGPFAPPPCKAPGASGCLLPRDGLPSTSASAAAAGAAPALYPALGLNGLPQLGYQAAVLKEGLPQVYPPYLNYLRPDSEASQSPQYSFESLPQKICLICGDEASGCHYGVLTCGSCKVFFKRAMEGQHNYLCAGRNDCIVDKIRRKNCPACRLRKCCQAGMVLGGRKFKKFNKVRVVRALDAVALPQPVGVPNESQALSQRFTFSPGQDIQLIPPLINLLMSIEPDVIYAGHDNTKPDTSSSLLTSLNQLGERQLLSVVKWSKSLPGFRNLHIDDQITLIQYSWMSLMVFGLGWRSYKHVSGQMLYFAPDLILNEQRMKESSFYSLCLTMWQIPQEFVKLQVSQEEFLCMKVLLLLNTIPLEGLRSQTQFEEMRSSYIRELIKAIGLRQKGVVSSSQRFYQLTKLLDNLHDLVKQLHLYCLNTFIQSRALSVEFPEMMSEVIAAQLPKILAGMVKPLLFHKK
Chain of Nuclear receptor subfamily 1 group I member 2 (Homo sapiens) (O75469 whole entry, looked up): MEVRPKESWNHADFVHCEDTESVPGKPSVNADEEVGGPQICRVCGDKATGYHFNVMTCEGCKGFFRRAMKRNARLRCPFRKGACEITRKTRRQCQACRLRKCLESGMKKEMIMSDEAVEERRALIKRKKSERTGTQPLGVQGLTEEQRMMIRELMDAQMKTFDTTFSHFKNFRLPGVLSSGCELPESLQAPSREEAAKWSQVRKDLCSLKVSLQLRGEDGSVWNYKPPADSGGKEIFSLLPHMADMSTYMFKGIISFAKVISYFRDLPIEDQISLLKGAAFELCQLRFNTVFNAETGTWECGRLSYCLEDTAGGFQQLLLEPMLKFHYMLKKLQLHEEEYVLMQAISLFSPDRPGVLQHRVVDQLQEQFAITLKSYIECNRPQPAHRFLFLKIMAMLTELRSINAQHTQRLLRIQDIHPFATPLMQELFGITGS

CCCC(=O)OCCC(C)CCC=C(C)C (stereo not given)
inactive: all assays above

C=CC(=O)CCCCC
not listed: [12] | [13]
inactive: all other assays above

OCC(O)CN1CCN(c2ccccc2)CC1 (stereo not given)
inactive: all assays above

CC(O)COC(C)(C)C (stereo not given)
not listed: [11]
inactive: all other assays above

ONc1ccccc1
not listed: [19]
inactive: all other assays above

O=C(Cl)c1ccccc1[N+](=O)[O-]
inactive: all assays above

O=Cc1cc2ccccc2o1
not listed: [18]
inactive: all other assays above

Cc1ccnc(N)c1
not listed: [12] | [13] | [16] | [18]
inactive: all other assays above

NC(=O)[C@@H]1CSSCCC(=O)N[C@@H](CCCCN=C(N)N)C(=O)NCC(=O)N[C@@H](CC(=O)O)C(=O)N[C@@H](Cc2c[nH]c3ccccc23)C(=O)N2CCC[C@H]2C(=O)N1 ([Mpa][hArg]GDWPC-NH2; disulfide 1-7)
active: [16] 10.6 µM
inactive: all other assays above

COS(=O)(=O)O
not listed: [11]
inactive: all other assays above

O/N=C/C=N/O
inactive: all assays above

Cc1ccc(C(C)NC(=O)[C@@H](NC(=O)OC(C)C)C(C)C)cc1 (stereo not given in full)
active: [19] 21.6 µM
inactive: all other assays above

CC(C)[C@H]1CC[C@H](C)C[C@@H]1O
active: [19] 55.4 µM
inactive: all other assays above

Cn1c(=O)c2[nH]c(Br)nc2n(C)c1=O
not listed: [11]
inactive: all other assays above

Source: PubChem BioAssay (Tox21)
